# Measurements from the supplement of paper PMC8728848.
# Only a selection was taken, and the strongest signals are over-represented in it overall.
# B1: PVL (Psathyrella velutina), Q309D1_9AGAR (protein)
# chain: MSVVVISQALPVPTRIPGVADLVGFGNGGVYIIRNSLLIQVVKVINNFGYDAGGWRVEKHVRLLADTTGDNQPDVVGFGENGVWISTNNGNNTFVDPPKMVLANFAYAAGGWRVEKHIRFMADLRKTGRADIVGFGDGGIYISRNNGGGQFAPAQLALNNFGYAQGWRLDRHLRFLADVTGDGLLDVVGFGENQVYIARNSGNGTFQPAQAVVNNFCIGAGGWTISAHPRVVADLTGDRKADILGFGVAGVYTSLNNGNGTFGAVNLVLKDFGVNSGWRVEKHVRCVSSLTNKKVGDIIGFGDAGVYVALNNGNGTFGPVKRVIDNFGYNQGWRVDKHPRFVVDLTGDGCADIVGFGENSVWACMNKGDGTFGPIMKLIDDMTVSKGWTLQKTVRYAANLYL
# How the values were obtained:
# Test in all cases: glycan array binding signal (z-score within array); higher = stronger binding
# Conditions in all cases: glycan notation: IUPAC condensed, linker removed
# GlcNAc(b1-3)Gal(b1-4)Glc = biological target: GlcNAc(b1-3)Gal(b1-4)Glc
# How it was run: (§1)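 From the Consortium for Functional Glycomics database, 3228 arrays were curated, keeping only those whose protein sequence was available. Binding is given as a within-array Z-score averaged across arrays sharing a protein sequence and across linkers. Negative Z-scores can be read as non-binding.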
# [1] = biological target: GlcNAc(b1-3)Gal(b1-4)GlcNAc(b1-2)Man(a1-3)[GlcNAc(b1-3)Gal(b1-4)GlcNAc(b1-2)Man(a1-6)]Man(b1-4)GlcNAc(b1-4)[Fuc(a1-6)]GlcNAc
# How it was run: as §1
# [2] = biological target: GlcNAc(b1-3)Gal(b1-4)GlcNAc(b1-3)Gal(b1-4)GlcNAc
# How it was run: as §1
# [3] = biological target: GlcNAc(b1-3)Gal(b1-4)GlcNAc(b1-3)Gal(b1-4)GlcNAc(b1-2)Man(a1-3)[GlcNAc(b1-3)Gal(b1-4)GlcNAc(b1-3)Gal(b1-4)GlcNAc(b1-2)Man(a1-6)]Man(b1-4)GlcNAc(b1-4)GlcNAc
# How it was run: as §1
# [4] = biological target: GlcNAc(b1-3)Gal(b1-4)GlcNAc(b1-3)Gal(b1-4)GlcNAc(b1-2)Man(a1-3)[GlcNAc(b1-3)Gal(b1-4)GlcNAc(b1-3)Gal(b1-4)GlcNAc(b1-2)Man(a1-6)]Man(b1-4)GlcNAc(b1-4)[Fuc(a1-6)]GlcNAc
# How it was run: as §1
# [5] = biological target: GlcNAc(b1-3)Gal(b1-4)GlcNAc(b1-3)Gal(b1-4)GlcNAc(b1-2)[GlcNAc(b1-3)Gal(b1-4)GlcNAc(b1-3)Gal(b1-4)GlcNAc(b1-6)]Man(a1-6)[GlcNAc(b1-3)Gal(b1-4)GlcNAc(b1-3)Gal(b1-4)GlcNAc(b1-2)Man(a1-3)]Man(b1-4)GlcNAc(b1-4)[Fuc(a1-6)]GlcNAc
# How it was run: as §1
# [6] = biological target: GlcNAc(b1-3)Gal(b1-4)GlcNAc(b1-3)Gal(b1-4)GlcNAc(b1-3)Gal(b1-4)GlcNAc(b1-2)Man(a1-3)[GlcNAc(b1-3)Gal(b1-4)GlcNAc(b1-3)Gal(b1-4)GlcNAc(b1-3)Gal(b1-4)GlcNAc(b1-2)Man(a1-6)]Man(b1-4)GlcNAc(b1-4)GlcNAc
# How it was run: as §1
# [7] = biological target: GlcNAc(b1-3)Gal(b1-4)GlcNAc(b1-3)Gal(b1-4)GlcNAc(b1-3)Gal(b1-4)GlcNAc(b1-2)Man(a1-3)[GlcNAc(b1-3)Gal(b1-4)GlcNAc(b1-3)Gal(b1-4)GlcNAc(b1-3)Gal(b1-4)GlcNAc(b1-2)Man(a1-6)]Man(b1-4)GlcNAc(b1-4)[Fuc(a1-6)]GlcNAc
# How it was run: as §1
# [8] = biological target: GlcNAc(b1-3)Gal(b1-4)GlcNAc(b1-3)Gal(b1-4)GlcNAc(b1-3)Gal(b1-4)GlcNAc(b1-2)[GlcNAc(b1-3)Gal(b1-4)GlcNAc(b1-3)Gal(b1-4)GlcNAc(b1-3)Gal(b1-4)GlcNAc(b1-6)]Man(a1-6)[GlcNAc(b1-3)Gal(b1-4)GlcNAc(b1-3)Gal(b1-4)GlcNAc(b1-3)Gal(b1-4)GlcNAc(b1-2)Man(a1-3)]Man(b1-4)GlcNAc(b1-4)[Fuc(a1-6)]GlcNAc
# How it was run: as §1
# [9] = biological target: GlcNAc(b1-3)Gal(b1-4)GlcNAc(b1-3)Gal(b1-4)GlcNAc(b1-3)Gal(b1-4)GlcNAc(b1-3)Gal(b1-4)GlcNAc(b1-2)Man(a1-3)[GlcNAc(b1-3)Gal(b1-4)GlcNAc(b1-3)Gal(b1-4)GlcNAc(b1-3)Gal(b1-4)GlcNAc(b1-3)Gal(b1-4)GlcNAc(b1-2)Man(a1-6)]Man(b1-4)GlcNAc(b1-4)GlcNAc
# How it was run: as §1
# [10] = biological target: GlcNAc(b1-3)Gal(b1-4)GlcNAc(b1-3)Gal(b1-4)GlcNAc(b1-3)Gal(b1-4)GlcNAc(b1-3)Gal(b1-4)GlcNAc(b1-2)Man(a1-3)[GlcNAc(b1-3)Gal(b1-4)GlcNAc(b1-3)Gal(b1-4)GlcNAc(b1-3)Gal(b1-4)GlcNAc(b1-3)Gal(b1-4)GlcNAc(b1-2)Man(a1-6)]Man(b1-4)GlcNAc(b1-4)[Fuc(a1-6)]GlcNAc
# How it was run: as §1
# [11] = biological target: GlcNAc(b1-3)Gal(b1-4)GlcNAc(b1-3)Gal(b1-4)GlcNAc(b1-3)Gal(b1-4)GlcNAc(b1-3)Gal(b1-4)GlcNAc(b1-2)[GlcNAc(b1-3)Gal(b1-4)GlcNAc(b1-3)Gal(b1-4)GlcNAc(b1-3)Gal(b1-4)GlcNAc(b1-3)Gal(b1-4)GlcNAc(b1-6)]Man(a1-6)[GlcNAc(b1-3)Gal(b1-4)GlcNAc(b1-3)Gal(b1-4)GlcNAc(b1-3)Gal(b1-4)GlcNAc(b1-3)Gal(b1-4)GlcNAc(b1-2)Man(a1-3)]Man(b1-4)GlcNAc(b1-4)[Fuc(a1-6)]GlcNAc
# How it was run: as §1
# [12] = biological target: GlcNAc(b1-3)Gal(b1-4)GlcNAc(b1-6)[GlcNAc(b1-3)Gal(b1-3)]GalNAc
# How it was run: as §1
# [13] = biological target: GlcNAc(b1-3)[GlcNAc(b1-6)]GalNAc
# How it was run: as §1
# [14] = biological target: GlcNAc(b1-4)GlcNAc(b1-4)GlcNAc(b1-4)GlcNAc(b1-4)GlcNAc(b1-4)GlcNAc
# How it was run: as §1
# [15] = biological target: GlcNAc(b1-6)Gal(b1-4)GlcNAc
# How it was run: as §1
# [16] = biological target: Kdn(a2-3)Gal(b1-4)[Fuc(a1-3)]GlcNAc
# How it was run: as §1
# Neu5Ac(a2-3)Gal = biological target: Neu5Ac(a2-3)Gal
# How it was run: as §1
# [17] = biological target: Neu5Ac(a2-3)Gal(b1-4)GlcNAc(b1-2)Man
# How it was run: as §1
# [18] = biological target: Neu5Ac(a2-3)Gal(b1-4)GlcNAc(b1-2)[Neu5Ac(a2-3)Gal(b1-4)GlcNAc(b1-4)]Man(a1-3)[GlcNAc(b1-4)][Neu5Ac(a2-3)Gal(b1-4)GlcNAc(b1-2)[Neu5Ac(a2-3)Gal(b1-4)GlcNAc(b1-6)]Man(a1-6)]Man(b1-4)GlcNAc(b1-4)GlcNAc
# How it was run: as §1
# [19] = biological target: Neu5Ac(a2-3)Gal(b1-4)[Fuc(a1-3)]GlcNAc(b1-3)Gal(b1-4)[Fuc(a1-3)]GlcNAc(b1-3)Gal(b1-4)[Fuc(a1-3)]GlcNAc
# How it was run: as §1
# [20] = biological target: Neu5Ac(a2-3)GalNAc(b1-4)GlcNAc
# How it was run: as §1
# [21] = biological target: Neu5Ac(a2-6)Gal(b1-4)GlcNAc(b1-2)Man(a1-3)[Gal(b1-4)GlcNAc(b1-2)Man(a1-6)]Man(b1-4)GlcNAc(b1-4)GlcNAc
# How it was run: as §1
# [22] = biological target: Neu5Ac(a2-6)Gal(b1-4)GlcNAc(b1-2)Man(a1-3)[Man(a1-6)]Man(b1-4)GlcNAc(b1-4)GlcNAc
# How it was run: as §1
binder,measurement,setting,value
B1,glycan array binding signal (z-score),GlcNAc(b1-3)Gal(b1-4)Glc,4.07
same,glycan array binding signal (z-score),[1],3.27
same,glycan array binding signal (z-score),[2],4.46
same,glycan array binding signal (z-score),[3],3.34
same,glycan array binding signal (z-score),[4],4.03
same,glycan array binding signal (z-score),[5],4.69
same,glycan array binding signal (z-score),[6],4.58
same,glycan array binding signal (z-score),[7],4.34
same,glycan array binding signal (z-score),[8],5.13
same,glycan array binding signal (z-score),[9],4.45
same,glycan array binding signal (z-score),[10],4.27
same,glycan array binding signal (z-score),[11],5.12
same,glycan array binding signal (z-score),[12],2.71
same,glycan array binding signal (z-score),[13],1.1
same,glycan array binding signal (z-score),[14],0.53
same,glycan array binding signal (z-score),[15],0.714
same,glycan array binding signal (z-score),[16],-0.363
same,glycan array binding signal (z-score),Neu5Ac(a2-3)Gal,-0.341
same,glycan array binding signal (z-score),[17],-0.35
same,glycan array binding signal (z-score),[18],-0.201
same,glycan array binding signal (z-score),[19],-0.297
same,glycan array binding signal (z-score),[20],-0.351
same,glycan array binding signal (z-score),[21],-0.362
same,glycan array binding signal (z-score),[22],-0.349
